Measurements taken from PubChem BioAssay (Tox21).
Where “and” joins values, the source holds several entries; their conditions need not be identical. Equal values may be shown once. Results filed as inconclusive are left out. Entries that show only a call come without a potency. More than one record can exist for a structure, and the calls need not agree. Calls of active or inactive are those of the source. The call rests on the fitted dose curve; in most records, active means well fitted curve in the direction sought with a large enough effect in the repeat runs; inconclusive means weak or mixed curves; inactive means no such curve, though single readings can be large; an effect the other way counts as inactive or inconclusive.

Tests used:
[1] = qHTS RealTime-Glo MT Cell Viability Assay in HEK293 cells - 16 hour (AID 1224872); further: nearly all actives have a fitted effect of over 50% in size; further: potency means the concentration at half of the fitted maximal effect
Procedure, shortened: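 Cells + reagent dispensed (600 cells/well, HEK293) → 5 h at 37 C/5% CO2 → 23 nL compound in DMSO pinned → 40 h at 37 C → luminescence read at 0, 8, 16, 24, 32, 40 h.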

[2] = qHTS RealTime-Glo MT Cell Viability Assay in HepG2 cells - 8 hour (AID 1224873); further: nearly all actives have a fitted effect of over 55% in size; further: potency means the concentration at half of the fitted maximal effect
Procedure, shortened: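 Real-time viability: cells seeded at 600 per well together with NanoLuc and cell-permeant prosubstrate, compounds added after 5 h incubation. Luminescence tracked at 0, 8, 16, 24, 32 and 40 h of exposure.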

[3] = qHTS RealTime-Glo MT Cell Viability Assay in HEK293 cells - 40 hour (AID 1224874); settings: RealTime-Glo luminescence; max response: stronger effect = lower value; further: nearly all actives have a fitted effect of over 50% in size; further: potency means the concentration at half of the fitted maximal effect
Procedure, shortened: (§1)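 HEK293 + NanoLuc + prosubstrate, 600 cells/well; 5 h, 37 C/5% CO2; compound 23 nL in DMSO by pintool; 37 C; luminescence read at 0, 8, 16, 24, 32 and 40 h time points.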

[4] = A CellTox Green Cytotoxicity Assay to monitor cytotoxicity in HEK293 cells - 24 hour (AID 1224875); further: series mostly up to about 77 µM; nearly all actives have a fitted effect of over 45% in size
Procedure, shortened: (§2)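 Tox21 screen in HEK293: membrane-impermeant cyanine dye fluoresces on binding dead-cell DNA; compound pinned 5 h post-seeding, plates held at 37 C, signal read repeatedly through 40 h.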

[5] = A CellTox Green Cytotoxicity Assay to monitor cytotoxicity in HepG2 cells - 40 hour (AID 1224879); further: nearly all actives have a fitted effect of over 40% in size; further: potency means the concentration at half of the fitted maximal effect
Procedure, shortened: (§3)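 Measurements at 0, 8, 16, 24, 32 and 40 h of treatment captured CellTox Green fluorescence in HepG2 cells that had been co-plated with reagent and preincubated 5 h at 37 C/5% CO2.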

[6] = qHTS RealTime-Glo MT Cell Viability Assay in HEK293 cells - 0 hour (AID 1224880); further: nearly all actives have a fitted effect of over 45% in size; further: potency means the concentration at half of the fitted maximal effect
Procedure, shortened: as §1

[7] = A CellTox Green Cytotoxicity Assay to monitor cytotoxicity in HEK293 cells - 32 hour (AID 1224881); further: nearly all actives have a fitted effect of over 40% in size; further: potency means the concentration at half of the fitted maximal effect
Procedure, shortened: as §2

[8] = qHTS RealTime-Glo MT Cell Viability Assay in HepG2 cells - 32 hour (AID 1224877); further: nearly all actives have a fitted effect of over 55% in size; further: potency means the concentration at half of the fitted maximal effect
Procedure, shortened: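 Real-time, nonlytic viability: 600 HepG2 cells/well mixed with NanoLuc enzyme plus prosubstrate; 5 h settle, compound (DMSO) added by pintool; luminescence monitored over 40 h at 37 C.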

[9] = A CellTox Green Cytotoxicity Assay to monitor cytotoxicity in HepG2 cells - 24 hour (AID 1224878); further: nearly all actives have a fitted effect of over 45% in size
Procedure, shortened: as §3

[10] = A CellTox Green Cytotoxicity Assay to monitor cytotoxicity in HepG2 cells - 16 hour (AID 1224876); further: nearly all actives have a fitted effect of over 45% in size
Procedure, shortened: as §3

| Compound | Potency [1] | Potency [2] | max response [3] | Potency [4] | Potency [5] | Potency [6] | Potency [7] | Potency [3] | Potency [8] | Potency [9] | Potency [10] |
| --- | --- | --- | --- | --- | --- | --- | --- | --- | --- | --- | --- |
| OC[C@@H](O)[C@@H](O[C@@H]1O[C@H](CO)[C@H](O)[C@H](O)[C@H]1O)[C@H](O)[C@@H](O)CO | inactive | inactive | 5.89% (inactive) and 2.02% (inactive) | inactive | inactive | inactive | inactive |  |  |  |  |
| COc1ccc(-c2coc3cc(O)cc(O)c3c2=O)cc1 |  | inactive |  | inactive | 55.4 µM (active) | inactive | inactive | 49.4 µM (active) |  |  |  |
| COC(=O)C(C)Oc1ccc(Oc2ncc(C(F)(F)F)cc2Cl)cc1 (centres undefined) |  | inactive | -25% (inactive) | inactive | inactive | inactive | inactive |  |  |  |  |
| C=C[Si](OCCOC)(OCCOC)OCCOC | inactive | inactive | 5.17% (inactive) and 4.57% (inactive) | inactive | inactive | inactive | inactive |  | inactive |  |  |
| O=S1(=O)CCCO1 | inactive | inactive | 5.89% (inactive) and 10.2% (inactive) | inactive | inactive | inactive | inactive |  | inactive | inactive |  |
| C1CN(SSN2CCOCC2)CCO1 | inactive |  | -14.4% (inactive) |  | inactive | inactive | 48.5 µM (active) and inactive |  | inactive | inactive | inactive |
| NC[C@H](O)c1ccc(O)c(O)c1 | inactive | inactive | -0.0212% (inactive) and 2.99% (inactive) | inactive | inactive | inactive | inactive |  |  | inactive |  |
| CCCCCCCCCCCCO | inactive | inactive | -4.3% (inactive) and -1.21% (inactive) | inactive | inactive | inactive | inactive |  | inactive |  |  |
| CC(=O)Oc1ccc(C(c2ccc(OC(C)=O)cc2)c2ccccn2)cc1 | inactive | inactive | -20.4% (inactive) | inactive | inactive |  | inactive |  |  | inactive |  |
| C=CCNCC=C | inactive | inactive | 4.5% (inactive) and 4.18% (inactive) | inactive | inactive | inactive | inactive |  |  | inactive |  |
| CCC(=O)O[C@H]1[C@H](O[C@@H]2[C@@H](C)[C@H](O[C@H]3C[C@@](C)(OC)[C@@H](O)[C@H](C)O3)[C@@H](C)C(=O)O[C@H](CC)[C@@](C)(O)[C@H](O)[C@@H](C)C(=O)[C@H](C)C[C@@]2(C)O)O[C@H](C)C[C@@H]1N(C)C | inactive | inactive | -5.5% (inactive) |  | inactive | inactive | 28.9 µM (active) and inactive |  | inactive | inactive |  |
| O=C1CCc2ccccc2O1 | inactive | inactive | 3.8% (inactive) and -0.872% (inactive) |  | inactive | inactive | inactive and 21.9 µM (active) |  | inactive | inactive |  |
| CN(C)C | inactive | inactive | 3.08% (inactive) and -9.36% (inactive) | inactive | inactive | inactive | inactive |  |  | inactive |  |
| c1ccc2c(c1)ccc1cc3c(ccc4ccccc43)cc12 | inactive | inactive | 16% (inactive) and 7.61% (inactive) | inactive | 4.32 µM (active) and 1.22 µM (active) | inactive | inactive |  | inactive | inactive |  |
| Cc1ccc(/C(=C\CN2CCCC2)c2ccccn2)cc1 | inactive | inactive | -3.85% (inactive) | inactive | inactive | inactive | inactive |  | inactive | inactive |  |
| CNC[C@H](O)c1ccc(O)c(O)c1 | inactive | inactive | 2.12% (inactive) and 11.8% (inactive) | inactive | inactive | inactive | inactive |  |  | inactive |  |
| CCc1cccc2c3c([nH]c12)C(CC)(CC(=O)O)OCC3 (centres undefined) | inactive | inactive | 0.853% (inactive) and 0.265% (inactive) | inactive | inactive | inactive | inactive |  | inactive | inactive |  |
| CCCCCCCC/C=C\CCCCCCCC(=O)O | inactive | inactive | 12.6% (inactive) and 4.42% (inactive) | inactive | inactive | inactive | inactive |  | inactive | inactive |  |
| Nc1ccc(N)c(Cl)c1 | 48.9 µM (active) | inactive and 49 µM (active) | -27.4% (inactive) and -12.8% (inactive) |  | inactive and 43.6 µM (active) | inactive | inactive and 27.5 µM (active) |  | inactive |  |  |

| Compound | Potency [1] | Potency [2] | max response [3] | Potency [4] | Potency [5] | Potency [6] | Potency [7] | Potency [3] | Potency [8] | Potency [9] | Potency [10] |
| --- | --- | --- | --- | --- | --- | --- | --- | --- | --- | --- | --- |
| CCCCCCC(C)O (centres undefined) | inactive | inactive | 1.85% (inactive) and 4.03% (inactive) | inactive | inactive | inactive | inactive |  |  | inactive |  |
| CC1(C)NC(=O)N(c2ccc([N+](=O)[O-])c(C(F)(F)F)c2)C1=O |  | inactive |  | inactive | inactive | inactive | inactive | 24.5 µM (active) |  | inactive | inactive |
| OCCNCCO | inactive | inactive | 4.46% (inactive) and 5.31% (inactive) | inactive | inactive | inactive | inactive |  |  | inactive |  |
| O=C(O)COCCN1CCN(C(c2ccccc2)c2ccc(Cl)cc2)CC1 (centres undefined) | inactive | inactive | 5.07% (inactive) and 2.04% (inactive) | inactive | inactive | inactive | inactive |  | inactive | inactive |  |
| CC1(C)O[C@@H]2C[C@H]3[C@@H]4C[C@H](F)C5=CC(=O)C=C[C@]5(C)[C@@]4(F)[C@@H](O)C[C@]3(C)[C@]2(C(=O)CO)O1 | inactive | inactive | -29.2% (inactive) and -4.18% (inactive) | inactive | inactive |  | inactive |  |  | inactive |  |
| C=C1C[C@H]2[C@@H]3C=C(C)C4=CC(=O)CC[C@]4(C)[C@H]3CC[C@]2(C)[C@@]1(OC(C)=O)C(C)=O |  | inactive |  | inactive | inactive |  | inactive |  |  | inactive | inactive |
| COc1cc([C@H]2Oc3cc([C@H]4Oc5cc(O)cc(O)c5C(=O)[C@@H]4O)ccc3O[C@@H]2CO)ccc1O | inactive | inactive | -16.5% (inactive) |  | inactive and 21.3 µM (active) | inactive | inactive and 15.1 µM (active) |  | inactive |  |  |
| CCC(Cc1c(I)cc(I)c(N)c1I)C(=O)O (centres undefined) | inactive | inactive | 3.1% (inactive) and 8.35% (inactive) | inactive | inactive | inactive | inactive |  | inactive | inactive |  |
| C[C@]12CC[C@@H]3c4ccc(O)cc4CC[C@H]3[C@@H]1CC[C@H]2O |  | inactive |  | inactive | 9.94 µM (active) and 34.7 µM (active) | inactive | inactive | 5.59 µM (active) and 15.5 µM (active) | inactive |  | inactive |
| CC/C(=C(/CC)c1ccc(O)cc1)c1ccc(O)cc1 | 15.4 µM (active) and 30.9 µM (active) | inactive |  | inactive | inactive | inactive | inactive | 12.2 µM (active) and 27.5 µM (active) and 19 µM (active) | inactive | inactive |  |
| C=C[C@@]1(C)CC(=O)[C@]2(O)[C@@]3(C)[C@@H](O)CCC(C)(C)[C@@H]3[C@H](O)[C@H](OC(C)=O)[C@@]2(C)O1 | inactive | inactive | -11.8% (inactive) | inactive | inactive | inactive | inactive |  | inactive |  |  |
| CC(C)=CCO | inactive | inactive | 4.01% (inactive) and 0.683% (inactive) | inactive | inactive | inactive | inactive |  | inactive |  |  |
| CCCCCCOCCOCCO | inactive | inactive | 4% (inactive) and -0.302% (inactive) | inactive | inactive | inactive | inactive |  |  |  |  |
| C[C@]12CC[C@@H]3c4ccc(O)cc4CC[C@H]3[C@@H]1CC[C@@H]2O |  | inactive |  | inactive | 34.6 µM (active) | inactive | inactive | 17.3 µM (active) and 21.9 µM (active) | inactive | inactive | inactive |
| O=C(CCCN1CCC(O)(c2ccc(Cl)cc2)CC1)c1ccc(F)cc1 | 13.8 µM (active) and 5.35 µM (active) | 49 µM (active) and inactive |  |  | 24.5 µM (active) and 26.8 µM (active) | inactive | 49 µM (active) and inactive | 21.9 µM (active) and 8.49 µM (active) | 49 µM (active) and inactive |  |  |
| CC(=O)O[C@]1(C(C)=O)CC[C@H]2[C@@H]3C=C(C)C4=CC(=O)CC[C@]4(C)[C@H]3CC[C@@]21C |  | inactive |  | inactive | inactive | 5.49 µM (active) and 2.68 µM (active) | inactive | 19.5 µM (active) and 10.7 µM (active) | inactive |  | inactive |
| Cc1ccc(S(=O)(=O)NCl)cc1 | inactive | inactive | 4.42% (inactive) and 3.53% (inactive) | inactive | inactive | inactive | inactive |  | inactive |  |  |
| Oc1ccc(C(c2ccc(O)cc2)C(Cl)(Cl)Cl)cc1 |  | inactive |  | inactive | inactive | inactive | inactive | 34.5 µM (active) |  |  | inactive |
| [Na+] | inactive | inactive | 3.11% (inactive) and 3.69% (inactive) | inactive | inactive | inactive | inactive |  | inactive and 49 µM (active) |  |  |
